Results filed as inconclusive are left out. Some structures have more than one record in an assay (separate samples or runs), and their calls can disagree. Activity calls are given as the source filed them. How the source made its calls, unless noted: active means hit-call score of the fitted dose curve at least 0.9, where 1 is the maximum; inactive means score below 0.9.

In assay [1] the target is Glucocorticoid receptor (Homo sapiens) (UniProt P04150). As to the kind of experiment: ATG_GR_TRANS: Attagene TRANS-FACTORIAL HepG2 Assay for human Glucocorticoid Receptor (GR) (AID 2282978; active means hit-call score of the fitted dose curve at least 0.9, where 1 is the maximum;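 further: activators score as hits since higher reporter transcript over DMSO is fitted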). The following applies: HepG2 Attagene TRANS GR reporter, mRNA transcription. An outline of the steps: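 Exogenous NR-GAL4 fusion activity was assessed through induced GAL4-UAS reporter transcripts in transfected human HepG2 cells, quantified after 24 h by RT-PCR and fluorescent capillary electrophoresis with DMSO as baseline.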
Glucocorticoid receptor (Homo sapiens), sequence (P04150 whole entry, looked up, the tested form may be a part): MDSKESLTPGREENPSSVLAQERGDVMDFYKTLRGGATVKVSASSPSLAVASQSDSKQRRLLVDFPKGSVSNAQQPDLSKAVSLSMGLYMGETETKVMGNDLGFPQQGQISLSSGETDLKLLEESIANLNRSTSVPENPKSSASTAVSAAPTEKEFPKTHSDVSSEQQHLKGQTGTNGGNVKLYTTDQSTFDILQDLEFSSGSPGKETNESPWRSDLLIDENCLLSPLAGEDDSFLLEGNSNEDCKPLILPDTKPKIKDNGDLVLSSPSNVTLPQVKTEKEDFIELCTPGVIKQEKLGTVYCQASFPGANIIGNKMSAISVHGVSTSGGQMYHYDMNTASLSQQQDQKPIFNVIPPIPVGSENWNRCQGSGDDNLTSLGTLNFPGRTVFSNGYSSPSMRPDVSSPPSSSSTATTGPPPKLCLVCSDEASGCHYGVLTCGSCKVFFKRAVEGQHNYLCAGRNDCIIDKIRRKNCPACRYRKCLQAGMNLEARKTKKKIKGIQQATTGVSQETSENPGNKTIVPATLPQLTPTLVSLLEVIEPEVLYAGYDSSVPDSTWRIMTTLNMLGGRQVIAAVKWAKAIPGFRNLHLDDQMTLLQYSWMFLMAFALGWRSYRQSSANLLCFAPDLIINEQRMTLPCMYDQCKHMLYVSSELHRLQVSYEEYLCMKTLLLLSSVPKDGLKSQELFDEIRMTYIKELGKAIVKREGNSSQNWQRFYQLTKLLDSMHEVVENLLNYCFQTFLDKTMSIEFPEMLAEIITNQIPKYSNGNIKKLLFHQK

Assay [2] has as its target Hepatocyte nuclear factor 4-alpha (Homo sapiens) (UniProt P41235). Description: ATG_HNF4a_TRANS: Attagene TRANS-FACTORIAL HepG2 Assay for human Hepatocyte Nuclear Factor 4 alpha (HNF4a) (AID 2282982; active means hit-call score of the fitted dose curve at least 0.9, where 1 is the maximum). The following applies: HepG2 HNF4a transactivation reporter, mRNA readout. An outline of the steps:
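Transient MRTU transfection of HepG2, 24 h dosing. Readout: reporter mRNA via RT-PCR + capillary electrophoresis, fluorescence; activity fit upward relative to DMSO control.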

Assay [3] in a line: ATG_M_06_TRANS: Attagene TRANS-FACTORIAL HepG2 Assay for M06 Transcription Factor (Internal Marker) (AID 2282983; active means hit-call score of the fitted dose curve at least 0.9, where 1 is the maximum;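 further: reporter transcript level by RT-PCR then capillary electrophoresis fluorescence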). The following applies: HepG2 Attagene TRANS M06 internal marker reporter. An outline of the steps: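 mRNA levels of a reporter transcript, quantified as FAM fluorescence on capillary electrophoresis, served as readout. HepG2 cells expressing exogenous GAL4-chimera reporter constructs were exposed for 24 h. Gain of signal over DMSO was evaluated.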

For assay [4], the target named is Transcriptional activator Myb (Homo sapiens) (UniProt P10242). As to the kind of experiment: ATG_Myb_CIS: Attagene CIS-FACTORIAL HepG2 Assay for human Myeloblastosis (Myb) Proto-Oncogene Transcription Factor (AID 2282986). The following applies: HepG2 Attagene CIS-FACTORIAL Myb reporter transcription; actives raise or lower the signal. An outline of the steps:
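In this HepG2 transient-transfection format, cis-regulated reporter mRNA is quantified 24 h post-dosing by RT-PCR with capillary electrophoresis, fitted bidirectionally to DMSO baseline.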

The nature of assay [5]: ATG_NFI_CIS: Attagene CIS-FACTORIAL HepG2 Assay for human Nuclear Factor I (NFI) (AID 2282989). The following applies: HepG2 cis-regulatory reporter, NFI response element transcription; actives raise or lower the signal. An outline of the steps: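 Transient MRTU transfection of HepG2 → 24 h chemical dosing → total RNA, oligo(dT) RT → PCR, 6-FAM primer extension, HpaI cut → capillary electrophoresis. Endpoint fitted bidirectionally relative to DMSO.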

Assay [6] deals with Myc proto-oncogene protein (Homo sapiens) (UniProt P01106). Description: ATG_Myc_CIS: Attagene CIS-FACTORIAL HepG2 Assay for human Myelocytomatosis (Myc) Proto-Oncogene Transcription Factor (AID 2282990). The following applies: HepG2, Attagene cis-reporter transcription factor activity; actives raise or lower the signal. An outline of the steps: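 Transiently transfected HepG2 cells bearing cis-promoter reporter units for endogenous transcription factors; 24 h exposure. Reporter mRNA measured by RT-PCR, 6-FAM primer extension, HpaI cut and capillary electrophoresis; bidirectional fit relative to DMSO.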
Myc proto-oncogene protein (Homo sapiens), sequence (P01106 whole entry, looked up): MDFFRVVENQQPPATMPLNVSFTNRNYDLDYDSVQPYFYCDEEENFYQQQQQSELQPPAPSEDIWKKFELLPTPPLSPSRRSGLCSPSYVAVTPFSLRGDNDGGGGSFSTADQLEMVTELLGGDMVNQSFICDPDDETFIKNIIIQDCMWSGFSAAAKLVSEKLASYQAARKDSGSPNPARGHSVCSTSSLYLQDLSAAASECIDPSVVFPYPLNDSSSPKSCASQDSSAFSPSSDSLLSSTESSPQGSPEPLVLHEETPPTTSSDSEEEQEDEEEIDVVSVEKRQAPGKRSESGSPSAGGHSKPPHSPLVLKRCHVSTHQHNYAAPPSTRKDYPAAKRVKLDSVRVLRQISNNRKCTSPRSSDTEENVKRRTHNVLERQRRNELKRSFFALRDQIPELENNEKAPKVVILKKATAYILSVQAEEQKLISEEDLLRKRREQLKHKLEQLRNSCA

Assay [7] can be described thus: ATG_NF_kB_CIS: Attagene CIS-FACTORIAL HepG2 Assay for human Nuclear Factor Kappa B (NF-kB) (AID 2282991). The following applies: HepG2 Attagene cis-factorial NF-kB reporter mRNA; actives raise or lower the signal. An outline of the steps:
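Endpoint from a 52-component multiplexed HepG2 reporter panel: cis-regulated transcription units transiently transfected, 24 h dosing, reporter mRNA quantified by RT-PCR and capillary electrophoresis, scored as increase or decrease against DMSO.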

Assay [8] is described as follows: ATG_NRF2_ARE_CIS: Attagene CIS-FACTORIAL HepG2 Assay for human Nuclear Factor Erythroid 2 Related Factor 2 (NFR2) response to Antioxidant Response Elements (ARE) (AID 2282992).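 On AC50: reporter mRNA level measured by RT-PCR and capillary electrophoresis fluorescence.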 The following applies: HepG2 Attagene ARE/NRF2 reporter, transcription factor activity; actives raise or lower the signal. An outline of the steps: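 Fluorescence intensity of reporter-specific cDNA fragments, separated by capillary electrophoresis, reflects mRNA induction in transfected HepG2 cells at 24 h. Activity is fitted bidirectionally, DMSO serving as baseline.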

The nature of assay [9]: ATG_Oct_MLP_CIS: Attagene CIS-FACTORIAL HepG2 Assay for human Octamer-Binding Transcription Factor (Oct) (AID 2282993). The following applies: HepG2 Attagene cis-factorial Oct reporter, mRNA; actives raise or lower the signal. An outline of the steps: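 Transient MRTU transfection of HepG2 → 24 h compound treatment → RNA isolation, reverse transcription, PCR → 6-FAM primer extension, HpaI digest → capillary electrophoresis. Activity fitted both directions against DMSO.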

The target in assay [10] is Cellular tumor antigen p53 (Homo sapiens) (UniProt P04637). As to the kind of experiment: ATG_p53_CIS: Attagene CIS-FACTORIAL HepG2 Assay for human p53 Transcription Factor (AID 2282994). The following applies: HepG2 p53 cis-element reporter, Attagene mRNA; actives raise or lower the signal. An outline of the steps: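 Transiently transfected HepG2 (multiple cis reporter transcription units); exposure 24 h; reporter RNA via RT-PCR, 6-FAM extension, 2 h HpaI digest at 37 C, CE detection; DMSO baseline.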
Cellular tumor antigen p53 (Homo sapiens), sequence (P04637 whole entry, looked up): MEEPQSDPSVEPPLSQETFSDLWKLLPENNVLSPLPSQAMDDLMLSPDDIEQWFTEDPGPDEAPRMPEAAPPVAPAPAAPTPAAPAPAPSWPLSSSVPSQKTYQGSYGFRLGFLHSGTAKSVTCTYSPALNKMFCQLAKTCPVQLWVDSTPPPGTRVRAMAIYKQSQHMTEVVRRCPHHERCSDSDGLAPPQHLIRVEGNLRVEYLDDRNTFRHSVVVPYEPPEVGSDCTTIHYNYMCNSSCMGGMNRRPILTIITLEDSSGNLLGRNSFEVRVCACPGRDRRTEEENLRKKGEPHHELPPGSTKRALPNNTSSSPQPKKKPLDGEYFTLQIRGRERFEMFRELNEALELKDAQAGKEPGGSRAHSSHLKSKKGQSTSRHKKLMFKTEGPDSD

Assay [11] can be described thus: BSK_3C_TissueFactor: BioMAP Diversity Plus: 3C Assay for Tissue Factor Biomarker Activity (AID 2282997). The following applies: BioMAP 3C HUVEC, tissue factor biomarker readout; actives raise or lower the signal. An outline of the steps:
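Tissue Factor measured by ELISA, 24 h after treatment of primary HUVEC in the BioMAP 3C setting.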

Assay [12] can be described thus: BSK_3C_uPAR: BioMAP Diversity Plus: 3C Assay for Urokinase-type plasminogen activator receptor (uPAR) Biomarker Activity (AID 2282998). The following applies: BioMAP 3C HUVEC, uPAR biomarker ELISA; actives raise or lower the signal. An outline of the steps:
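ELISA readout of uPAR on human vascular endothelium (umbilical vein primary cells), taken 24 h after chemical dosing. Increases and decreases are both fitted relative to DMSO vehicle.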

A short description of assay [13]: BSK_3C_VCAM1: BioMAP Diversity Plus: 3C Assay for Vascular cell adhesion molecule 1 (VCAM1) Biomarker Activity (AID 2282999). The following applies: BioMAP 3C HUVEC, VCAM1 ELISA, cytokine-stimulated; actives raise or lower the signal. An outline of the steps:
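HUVEC primary cells, 24 h compound exposure; VCAM-1 by ELISA; gain/loss of signal fitted bidirectionally vs DMSO baseline.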
Background: An ELISA detects its analyte on a solid surface through an enzyme-linked reagent.

Assay [14] in a line: BSK_4H_Eotaxin3: BioMAP Diversity Plus: 4H Assay for Eotaxin 3 Biomarker Activity (AID 2283000).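 On outcome: CCL26 protein level quantified by ELISA in parallel with SRB cytotoxicity check.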 The following applies: primary human endothelial cells (HUVEC); actives raise or lower the signal. An outline of the steps:
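Eotaxin-3 (CCL26) levels were measured by ELISA in HUVEC primary cultures 24 h post-dosing. Gain or loss of signal was fitted in both directions, with DMSO serving as baseline and negative control.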

The nature of assay [15]: ATG_M_32_TRANS: Attagene TRANS-FACTORIAL HepG2 Assay for M32 Transcription Factor (Internal Marker) (AID 2282984; active means hit-call score of the fitted dose curve at least 0.9, where 1 is the maximum;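 further: transcript level of a background control reporter unit measured by RT-PCR and capillary electrophoresis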). The following applies: HepG2 Attagene TRANS M32 internal marker reporter. An outline of the steps: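 Read-out: fluorescent reporter cDNA fragments resolved by capillary electrophoresis after RT-PCR of total RNA. Transfected HepG2 cells were exposed to chemical for 24 h. Activity scored in the positive direction relative to DMSO.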

In assay [16] the target is Nuclear respiratory factor 1 (Homo sapiens) (UniProt Q16656). As to the kind of experiment: ATG_NRF1_CIS: Attagene CIS-FACTORIAL HepG2 Assay for human Nuclear Respiratory Factor 1 (NRF1) Orphan Gene (AID 2282987). The following applies: HepG2 NRF1 cis-element reporter, Attagene multiplex; actives raise or lower the signal. An outline of the steps: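 Using DMSO as baseline, gain- or loss-of-signal was fitted for reporter mRNA levels in HepG2 cells transiently transfected with cis-regulated reporter units. Samples were taken 24 h after dosing and read by RT-PCR with capillary electrophoresis.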
Nuclear respiratory factor 1 (Homo sapiens), sequence (Q16656 whole entry, looked up): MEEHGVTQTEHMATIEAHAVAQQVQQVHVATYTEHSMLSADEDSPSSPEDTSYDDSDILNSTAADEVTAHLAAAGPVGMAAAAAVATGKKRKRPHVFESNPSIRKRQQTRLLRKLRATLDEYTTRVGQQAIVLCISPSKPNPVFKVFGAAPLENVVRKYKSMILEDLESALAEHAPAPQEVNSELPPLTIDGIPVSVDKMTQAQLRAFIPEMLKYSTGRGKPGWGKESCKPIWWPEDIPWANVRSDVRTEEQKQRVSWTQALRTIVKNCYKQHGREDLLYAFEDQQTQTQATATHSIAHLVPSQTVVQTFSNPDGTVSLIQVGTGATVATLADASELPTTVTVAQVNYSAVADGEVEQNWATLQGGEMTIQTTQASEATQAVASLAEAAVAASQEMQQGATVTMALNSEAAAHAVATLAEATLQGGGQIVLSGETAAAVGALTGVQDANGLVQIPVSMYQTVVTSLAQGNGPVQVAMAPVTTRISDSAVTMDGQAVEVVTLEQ

In assay [17] the target is Nuclear receptor subfamily 4 group A member 2 (Homo sapiens) (UniProt P43354). Description: ATG_NURR1_TRANS: Attagene TRANS-FACTORIAL HepG2 Assay for human Nuclear Receptor Related Protein 1 (NURR1) (AID 2282985; active means hit-call score of the fitted dose curve at least 0.9, where 1 is the maximum). The following applies: HepG2 Attagene TRANS reporter, mRNA readout. An outline of the steps: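 Read-out: reporter mRNA induction by RT-PCR plus capillary electrophoresis with fluorescence detection, after 24 h dosing of transfected HepG2 cells. Exogenous NR-Gal4 chimera activity drives GAL4-UAS reporter; activity fitted upward versus DMSO.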
Nuclear receptor subfamily 4 group A member 2 (Homo sapiens), sequence (P43354 whole entry, looked up, the tested form may be a part): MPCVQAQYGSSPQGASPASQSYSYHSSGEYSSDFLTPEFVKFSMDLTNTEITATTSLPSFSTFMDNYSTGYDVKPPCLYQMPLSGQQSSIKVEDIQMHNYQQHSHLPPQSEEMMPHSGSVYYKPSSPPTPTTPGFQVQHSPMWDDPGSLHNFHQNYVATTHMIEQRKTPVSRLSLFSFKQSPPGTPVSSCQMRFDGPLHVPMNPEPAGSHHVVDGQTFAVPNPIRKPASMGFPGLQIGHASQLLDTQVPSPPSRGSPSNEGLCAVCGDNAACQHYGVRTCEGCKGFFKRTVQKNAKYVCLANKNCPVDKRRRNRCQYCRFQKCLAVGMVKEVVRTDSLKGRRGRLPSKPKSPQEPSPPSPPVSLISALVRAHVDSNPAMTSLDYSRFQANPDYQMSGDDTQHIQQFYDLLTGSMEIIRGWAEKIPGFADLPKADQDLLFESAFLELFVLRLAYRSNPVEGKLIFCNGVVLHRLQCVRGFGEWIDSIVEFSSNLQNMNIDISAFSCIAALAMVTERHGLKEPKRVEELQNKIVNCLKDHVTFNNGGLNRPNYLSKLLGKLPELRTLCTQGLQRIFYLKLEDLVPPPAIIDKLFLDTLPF

The target of assay [18] is Bile acid receptor (Homo sapiens) (UniProt Q96RI1). As to the kind of experiment: ATG_FXR_TRANS: Attagene TRANS-FACTORIAL HepG2 Assay for Farnesoid X Receptor (FXR) (AID 2282979; active means hit-call score of the fitted dose curve at least 0.9, where 1 is the maximum;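 further: hits raise reporter mRNA above DMSO so AC50 marks FXR activation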). The following applies: HepG2 Attagene TRANS FXR-GAL4 reporter transcription. An outline of the steps:
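HepG2 cells were transiently transfected with GAL4-UAS reporters driven by chimeric NR-Gal4 proteins and dosed for 24 h. Reporter mRNA was quantified by RT-PCR, fluorescent labelling, HpaI digestion and capillary electrophoresis, with gain of signal scored versus DMSO.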

Assay [19] concerns the target Oxysterols receptor LXR-alpha (Homo sapiens) (UniProt Q13133). As to the kind of experiment: ATG_LXRa_TRANS: Attagene TRANS-FACTORIAL HepG2 Assay for human Liver X Receptor alpha (LXRa) (AID 2282980; active means hit-call score of the fitted dose curve at least 0.9, where 1 is the maximum). The following applies: HepG2 Attagene TRANS reporter, LXRa transactivation. An outline of the steps:
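HepG2 cells transiently transfected with GAL4-UAS reporter units for chimeric NR-Gal4 proteins, exposed to chemicals for 24 h. Reporter mRNA quantified by RT-PCR and capillary electrophoresis; gain of signal fitted relative to DMSO.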

Transcriptional activator Myb (Homo sapiens), sequence (P10242 whole entry, looked up): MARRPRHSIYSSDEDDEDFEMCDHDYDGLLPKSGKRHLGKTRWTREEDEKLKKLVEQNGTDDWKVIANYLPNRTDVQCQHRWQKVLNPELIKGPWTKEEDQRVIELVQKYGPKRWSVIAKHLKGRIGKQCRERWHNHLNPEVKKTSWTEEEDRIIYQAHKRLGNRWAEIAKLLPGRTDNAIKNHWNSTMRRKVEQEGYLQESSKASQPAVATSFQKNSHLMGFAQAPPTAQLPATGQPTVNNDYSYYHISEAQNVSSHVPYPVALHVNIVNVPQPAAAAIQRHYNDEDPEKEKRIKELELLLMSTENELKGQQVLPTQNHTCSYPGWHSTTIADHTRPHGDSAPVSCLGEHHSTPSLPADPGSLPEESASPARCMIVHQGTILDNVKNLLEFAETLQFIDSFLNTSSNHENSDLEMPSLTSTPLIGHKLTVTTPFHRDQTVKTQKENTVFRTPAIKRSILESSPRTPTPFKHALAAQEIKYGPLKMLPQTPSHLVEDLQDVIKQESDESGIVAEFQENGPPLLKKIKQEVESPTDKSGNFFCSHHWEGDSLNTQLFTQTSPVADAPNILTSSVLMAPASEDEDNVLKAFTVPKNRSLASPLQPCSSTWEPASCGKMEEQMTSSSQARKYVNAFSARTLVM
Hepatocyte nuclear factor 4-alpha (Homo sapiens), sequence (P41235 whole entry, looked up): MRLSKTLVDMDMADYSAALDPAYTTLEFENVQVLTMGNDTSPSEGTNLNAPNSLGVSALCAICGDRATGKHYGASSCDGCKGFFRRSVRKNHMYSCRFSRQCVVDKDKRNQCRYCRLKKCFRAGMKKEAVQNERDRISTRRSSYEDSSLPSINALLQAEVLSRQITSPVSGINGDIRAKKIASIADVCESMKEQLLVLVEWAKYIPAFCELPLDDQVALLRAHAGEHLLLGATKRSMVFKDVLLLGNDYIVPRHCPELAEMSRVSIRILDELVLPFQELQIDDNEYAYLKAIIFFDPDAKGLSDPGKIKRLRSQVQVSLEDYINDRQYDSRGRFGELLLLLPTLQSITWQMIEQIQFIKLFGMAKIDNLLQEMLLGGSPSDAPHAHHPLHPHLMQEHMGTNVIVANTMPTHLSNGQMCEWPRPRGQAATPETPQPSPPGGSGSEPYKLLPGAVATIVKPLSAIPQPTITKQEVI
Oxysterols receptor LXR-alpha (Homo sapiens), sequence (Q13133 whole entry, looked up, the tested form may be a part): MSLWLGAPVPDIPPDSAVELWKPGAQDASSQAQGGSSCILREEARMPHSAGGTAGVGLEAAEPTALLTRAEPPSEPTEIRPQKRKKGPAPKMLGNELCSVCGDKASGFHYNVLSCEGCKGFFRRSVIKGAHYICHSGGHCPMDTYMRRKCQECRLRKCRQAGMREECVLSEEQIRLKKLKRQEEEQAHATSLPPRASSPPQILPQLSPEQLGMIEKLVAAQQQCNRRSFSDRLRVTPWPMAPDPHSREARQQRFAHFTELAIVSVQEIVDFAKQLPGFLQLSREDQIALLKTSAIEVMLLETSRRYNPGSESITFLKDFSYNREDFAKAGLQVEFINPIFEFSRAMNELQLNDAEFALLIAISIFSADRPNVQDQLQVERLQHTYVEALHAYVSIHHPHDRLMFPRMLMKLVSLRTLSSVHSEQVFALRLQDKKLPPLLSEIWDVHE
Bile acid receptor (Homo sapiens), sequence (Q96RI1 whole entry, looked up, the tested form may be a part): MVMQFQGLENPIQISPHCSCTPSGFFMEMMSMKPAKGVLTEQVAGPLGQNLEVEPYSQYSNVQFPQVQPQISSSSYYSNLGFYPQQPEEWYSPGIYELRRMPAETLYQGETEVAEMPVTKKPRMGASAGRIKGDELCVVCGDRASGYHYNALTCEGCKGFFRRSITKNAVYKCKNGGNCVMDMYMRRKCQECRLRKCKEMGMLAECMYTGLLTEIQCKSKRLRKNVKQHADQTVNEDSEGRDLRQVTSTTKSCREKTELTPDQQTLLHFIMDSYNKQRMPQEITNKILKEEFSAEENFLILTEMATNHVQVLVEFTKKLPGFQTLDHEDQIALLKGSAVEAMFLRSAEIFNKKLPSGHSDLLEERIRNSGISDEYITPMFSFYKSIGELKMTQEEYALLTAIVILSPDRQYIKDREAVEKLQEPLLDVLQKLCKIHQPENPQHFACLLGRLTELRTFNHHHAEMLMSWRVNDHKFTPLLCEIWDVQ

In general, AC50 refers to the concentration giving half of the maximal activity seen. Regarding `Nc1cc([N+](=O)[O-])ccc1O`, the outcome in [1], in assay [2], in assay [3], in assay [4], in [5] and in assay [6] was inactive. Also, the outcome in assay [7], in assay [9], in [10], in assay [11], in assay [12] and in assay [13] was inactive. The outcome in assay [14] was inactive. Further, the AC50 in [8] is 38.1 µM (active); in assay [14], 14.9 µM (active).
Consider `CC1COc2ccccc2N1C(=O)C(Cl)Cl` (stereo not given), for which the molecule was classed as inactive in [1], in assay [15], in [4], in assay [16], in assay [5] and in assay [6]. Also, the outcome in assay [7] and in [11] was inactive. For the same molecule, the concentration at half-maximal activity (AC50) was 6.61 µM (active) in [8]; 30.6 µM (active) in assay [9]; 5.99 µM (active) in [12]; 11.3 µM (active) in assay [13]; 7.09 µM (active) in [14].
On to `CC1(C)[C@@H]2CC[C@@]1(C)[C@H](O)C2`, for which the molecule was classed as inactive in [1], in assay [4], in [16], in [5], in assay [6] and in assay [9]. Moreover, the molecule was called inactive in assay [10].
With `O=C(O)c1cn(-c2ccc(F)cc2)c2cc(N3CCNCC3)c(F)cc2c1=O`, the outcome in [1], in assay [17], in assay [16], in assay [5], in [6] and in assay [8] was inactive. Moreover, the molecule was called inactive in assay [9], in [10], in assay [11], in [12], in assay [13] and in assay [14].
`O=S(=O)(O)c1ccc(O)c2ncccc12`: the molecule was classed as inactive in [1], in assay [2], in [3], in [15], in assay [16] and in assay [5]. Further, the outcome in assay [6], in assay [7], in assay [8], in [9] and in assay [10] was inactive.
In the case of `O=C(O)c1ccc(C(=O)O)cc1`, the molecule was called inactive in assay [1], in [2], in [3], in assay [15], in assay [17] and in assay [4]. For the same molecule, the result in assay [16], in [6], in assay [7] and in assay [9] was inactive.
As for `Cc1cc(C2(c3cc(C)c(O)cc3C)OS(=O)(=O)c3ccccc32)c(C)cc1O`, the result in [1], in assay [2], in assay [3], in assay [4], in assay [16] and in [5] was inactive. For the same molecule, the result in [6], in [9], in assay [10], in [11], in assay [12] and in assay [13] was inactive. Besides, the result in assay [14] was inactive.
With `CCCCCCOC(=O)CCCCC`, the result in assay [1], in [2], in assay [15], in assay [4], in [16] and in [5] was inactive. For the same molecule, the call in [6], in assay [7], in assay [8], in [9] and in assay [10] was inactive.
As to `O=[N+]([O-])c1cc(C(F)(F)F)ccc1Cl`, the molecule was called inactive in assay [1], in assay [2], in assay [3], in assay [15], in assay [16] and in assay [5]. Moreover, the outcome in assay [6], in assay [10], in [11], in assay [12], in assay [13] and in [14] was inactive. Also, the half-maximal activity concentration (AC50) in assay [8] was 50.9 µM (active).
Take `Cc1ccc(Nc2ccc(O)c3c2C(=O)c2ccccc2C3=O)cc1`: the call in assay [18], in assay [19], in [15], in assay [4], in [16] and in assay [5] was inactive. The result in assay [6], in assay [7], in assay [9], in assay [10], in assay [12] and in assay [13] was inactive. For the same molecule, the result in assay [14] was inactive. Besides, the AC50 was 5.13 µM (active) in [8] and 1.13 µM (active) in assay [11].
